PubChem BioAssay
Calls of active or inactive are those of the source.

What was measured:
Albumin (Bos taurus) = Albumin (Bos taurus) (UniProt P02769); assay: bovine serum albumin binders on microarray, profiling panel, artefact control for SMM control protein annotation, biochemical, small-molecule microarray, Alexa647 label, 635/667 nm fluorescence (AID 1118); details: BSA-A647 binding, fluorescence 635 nm, higher = more signal;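 further: score merges 667 nm emission intensity and signal-to-noise per printed compound spot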
Sequence of Albumin (Bos taurus) (P02769 whole entry, looked up): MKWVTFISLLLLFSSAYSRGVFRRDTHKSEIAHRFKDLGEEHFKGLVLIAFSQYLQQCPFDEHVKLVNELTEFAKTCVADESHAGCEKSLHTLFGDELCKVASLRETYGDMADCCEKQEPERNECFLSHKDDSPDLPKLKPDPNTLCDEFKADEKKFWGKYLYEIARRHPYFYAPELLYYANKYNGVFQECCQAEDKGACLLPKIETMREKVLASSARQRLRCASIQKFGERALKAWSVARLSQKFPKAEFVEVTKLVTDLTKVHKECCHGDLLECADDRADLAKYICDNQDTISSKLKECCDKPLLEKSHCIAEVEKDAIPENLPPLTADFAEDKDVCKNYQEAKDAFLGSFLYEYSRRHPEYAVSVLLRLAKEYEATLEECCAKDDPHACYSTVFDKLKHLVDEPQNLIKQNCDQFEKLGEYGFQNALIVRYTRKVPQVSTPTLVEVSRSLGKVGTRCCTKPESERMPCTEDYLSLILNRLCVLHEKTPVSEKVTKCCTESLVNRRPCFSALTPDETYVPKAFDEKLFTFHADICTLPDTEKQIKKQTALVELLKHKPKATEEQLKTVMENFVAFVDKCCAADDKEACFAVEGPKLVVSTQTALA

[1] = small-molecule microarray binders of probe aXIP, primary screen, biochemical, NeuroSMM set, 635/667 nm fluorescence (AID 1119); details: higher = more signal, called active from +8 up or from −8 down;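 further: probe is the protein aXip251-270 applied at 1 µg/mL to compound-printed slides; binding of probe to printed compounds measured as 667 nm fluorescence plus signal to noise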
[2] = small-molecule binders of probe aNOTCH3, primary screen, biochemical, small-molecule microarray, 635/667 nm fluorescence (AID 1120); details: higher = more signal;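 further: probe is a biotin-tagged antibody raised against NOTCH3 rather than NOTCH3 protein; score merges spot fluorescence near 667 nm with spot signal to noise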
[3] = small-molecule binders of probe aNOTCH2, primary screen, biochemical, small-molecule microarray, 635/667 nm fluorescence (AID 1121); details: higher = more signal;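 further: score merges feature fluorescence read at 667 nm with its signal to noise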
[4] = target: Carbonic anhydrase 2 (Homo sapiens) (UniProt P00918); assay: CAII small-molecule binders, profiling panel, biochemical, small-molecule microarray, Alexa647-labelled CAII (AID 1122); details: CAII-A647 binding fluorescence, higher = more signal
[5] = COS7 lysate on small-molecule microarray, probe aHis, 635 nm (AID 1123); details: COS7 cell lysate, fluorescence, higher = more signal;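 further: z-score combines 667nm fluorescence intensity with signal-to-noise per printed compound spot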
[6] = compound binding in COS7 lysate, probe aLAP1, primary screen, cell lysate, small-molecule microarray (AID 1124); details: probe aLAP1, fluorescence, higher = more signal;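 further: lysate comes from COS7 cells expressing LAP1 and is applied at 0.3 µg/mL; score merges spot fluorescence near 667 nm with signal-to-noise over triplicate slides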
Sam68 (KHDRBS1) = assay: Sam68 small-molecule binders, primary screen, biochemical, small-molecule microarray, 635 nm fluorescence (AID 1125); details: small-molecule microarray binding, higher = more signal;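 further: score merges 667 nm channel intensity with signal to noise over triplicate slides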
[7] = test system: Chordin-like protein 2 (CHRDL2); assay: CHRDL2 small-molecule binders, primary screen, biochemical, small-molecule microarray, 635 nm fluorescence (AID 1126); details: small-molecule microarray binding, fluorescence 635 nm; higher = more signal;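 further: printed compound slides probed with Chrdl2 protein at 4 µg/mL for 1 h at 4 C; score merges 667 nm emission intensity with signal to noise over three replicate slides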
[8] = target: Concanavalin-A (Canavalia ensiformis) (UniProt P02866); assay: ConA small-molecule binders, primary screen, artefact control for SMM control protein annotation, biochemical, small-molecule microarray, Alexa647 label, 635 nm (AID 1127); details: ConA-A647 binding fluorescence, higher = more signal;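 further: z combines 667 nm emission intensity with signal-to-noise across three replicate slides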
Sequence of Concanavalin-A (Canavalia ensiformis) (P02866 whole entry, looked up): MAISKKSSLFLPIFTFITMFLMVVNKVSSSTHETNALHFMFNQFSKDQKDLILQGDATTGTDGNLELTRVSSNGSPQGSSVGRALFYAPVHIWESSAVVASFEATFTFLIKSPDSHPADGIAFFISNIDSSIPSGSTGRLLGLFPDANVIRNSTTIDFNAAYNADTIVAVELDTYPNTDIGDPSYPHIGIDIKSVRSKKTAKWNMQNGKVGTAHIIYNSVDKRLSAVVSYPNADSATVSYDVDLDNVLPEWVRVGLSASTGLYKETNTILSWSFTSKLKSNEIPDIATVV

[9] = anti-His antibody binders, primary screen, artefact control for SMM control protein annotation, biochemical, small-molecule microarray, 635 nm fluorescence (AID 1128); details: anti-His Alexa647 antibody binding, higher = more signal;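 further: score merges feature fluorescence with signal-to-noise for each printed compound spot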
[10] = test system: Human papillomavirus type 1a E7 protein (residues 1-88); assay: HPV1a E7 small-molecule binders, primary screen, biochemical, small-molecule microarray, residues 1-88, 635 nm (AID 1129); details: small-molecule microarray binding, fluorescence 635 nm; higher = more signal
[11] = target: Focal adhesion kinase 1 (Homo sapiens) (UniProt Q05397); assay: small-molecule microarray binders of FAK, primary screen, biochemical, 635/667 nm fluorescence, BSA, DTT (AID 1130); details: PTK2 binding, 635 nm fluorescence, higher = more signal;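 further: composite of spot emission at 667 nm and signal to noise over triplicate slides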
Sequence of Focal adhesion kinase 1 (Homo sapiens) (Q05397 whole entry, looked up): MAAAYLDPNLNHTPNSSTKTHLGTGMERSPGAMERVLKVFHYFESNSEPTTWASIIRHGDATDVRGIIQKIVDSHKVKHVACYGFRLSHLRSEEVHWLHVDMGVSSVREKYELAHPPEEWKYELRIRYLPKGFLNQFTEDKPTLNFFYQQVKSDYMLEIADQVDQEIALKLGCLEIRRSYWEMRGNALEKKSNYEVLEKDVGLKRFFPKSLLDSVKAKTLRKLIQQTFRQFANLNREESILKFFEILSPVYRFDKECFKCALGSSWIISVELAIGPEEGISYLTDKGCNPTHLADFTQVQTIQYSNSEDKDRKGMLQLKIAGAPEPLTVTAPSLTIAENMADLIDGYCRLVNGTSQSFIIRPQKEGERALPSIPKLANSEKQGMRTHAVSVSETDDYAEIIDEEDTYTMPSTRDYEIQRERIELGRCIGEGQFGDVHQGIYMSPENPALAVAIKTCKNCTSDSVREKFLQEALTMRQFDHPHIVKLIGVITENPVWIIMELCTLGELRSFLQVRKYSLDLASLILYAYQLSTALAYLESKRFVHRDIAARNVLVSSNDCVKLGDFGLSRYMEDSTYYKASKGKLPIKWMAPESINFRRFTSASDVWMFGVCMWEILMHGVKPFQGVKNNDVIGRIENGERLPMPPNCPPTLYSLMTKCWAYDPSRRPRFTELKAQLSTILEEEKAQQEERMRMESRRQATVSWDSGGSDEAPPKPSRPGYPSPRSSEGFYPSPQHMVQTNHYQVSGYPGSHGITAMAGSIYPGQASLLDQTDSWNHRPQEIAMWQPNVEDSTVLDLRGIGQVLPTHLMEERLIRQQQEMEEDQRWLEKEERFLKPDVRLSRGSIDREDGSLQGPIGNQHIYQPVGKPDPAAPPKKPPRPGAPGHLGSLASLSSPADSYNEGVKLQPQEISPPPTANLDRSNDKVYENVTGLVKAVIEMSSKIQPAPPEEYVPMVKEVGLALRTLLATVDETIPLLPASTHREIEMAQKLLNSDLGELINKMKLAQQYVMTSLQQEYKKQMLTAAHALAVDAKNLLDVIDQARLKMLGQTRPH

[12] = test system: Fibrinogen (Alexa647-labelled); assay: fibrinogen binders on compound microarrays, profiling panel, artefact control for SMM control-protein annotation, biochemical, small-molecule microarray, 635/667 nm fluorescence (AID 1131); details: fibrinogen-A647 binding fluorescence, higher = more signal;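 further: z-score merges 667 nm fluorescence with per-spot signal-to-noise over triplicate slides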
[13] = target: Follistatin (Homo sapiens) (UniProt P19883); assay: follistatin binders on small-molecule microarrays, primary screen, biochemical, small-molecule microarray, 635/667 nm fluorescence (AID 1132); details: FST binding, 635 nm fluorescence, higher = more signal
Sequence of Follistatin (Homo sapiens) (P19883 whole entry, looked up): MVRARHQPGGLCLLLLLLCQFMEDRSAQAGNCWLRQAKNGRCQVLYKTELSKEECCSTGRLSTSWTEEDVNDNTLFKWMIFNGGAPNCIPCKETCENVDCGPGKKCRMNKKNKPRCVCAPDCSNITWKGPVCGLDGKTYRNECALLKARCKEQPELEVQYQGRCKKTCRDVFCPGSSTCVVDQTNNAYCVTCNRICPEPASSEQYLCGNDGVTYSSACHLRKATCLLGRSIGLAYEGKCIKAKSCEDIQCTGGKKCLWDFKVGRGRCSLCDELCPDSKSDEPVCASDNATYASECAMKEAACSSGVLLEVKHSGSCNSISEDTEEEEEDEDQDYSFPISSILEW

[14] = target: Fibroblast growth factor 2 (Homo sapiens) (UniProt P09038); assay: FGF2 binders on small-molecule microarrays, primary screen, biochemical, small-molecule microarray, 635/667 nm fluorescence (AID 1133); details: small-molecule microarray binding, FGF2, fluorescence 635/667; higher = more signal
Sequence of Fibroblast growth factor 2 (Homo sapiens) (P09038 whole entry, looked up): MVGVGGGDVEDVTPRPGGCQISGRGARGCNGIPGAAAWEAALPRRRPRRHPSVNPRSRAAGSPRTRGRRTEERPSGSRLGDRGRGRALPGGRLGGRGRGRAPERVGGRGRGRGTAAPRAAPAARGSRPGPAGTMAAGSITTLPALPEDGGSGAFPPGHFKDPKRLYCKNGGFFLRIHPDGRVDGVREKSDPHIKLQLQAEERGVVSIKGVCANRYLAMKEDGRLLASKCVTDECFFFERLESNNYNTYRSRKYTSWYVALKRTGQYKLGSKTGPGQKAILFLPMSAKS

[15] = mitochondrial membrane potential change in A549 cells, profiling panel, cell-based, JC-1 fluorescence, basal, 24 h, 100 nL (AID 1138); details: higher = more signal;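 further: A549 lung adenocarcinoma cells under basal conditions with no added stimulus; test concentration not given here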
Lefty1 = Lefty1 binders on small-molecule microarrays, primary screen, biochemical, small-molecule microarray, 635/667 nm fluorescence (AID 1139); details: small-molecule microarray binding, fluorescence 635/667; higher = more signal
[16] = test system: wheat germ agglutinin (Triticum aestivum), Alexa647-labelled; assay: wheat germ agglutinin binders on compound microarrays, profiling panel, artefact control for SMM control-protein annotation, biochemical, small-molecule microarray, 635/667 nm fluorescence (AID 1140); details: WGA-A647 binding, 635 nm fluorescence, higher = more signal;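 further: score merges 667 nm feature emission with signal to noise over triplicate slides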
[17] = target: Luciferin 4-monooxygenase (Photinus pyralis) (UniProt P08659); assay: firefly luciferase enzyme inhibitors, primary screen, biochemical, luminescence, purified enzyme, 2006 set (AID 1141); details: SteadyGlo luminescence, 30 min, higher = more signal, called active from +8 up or from −8 down;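 further: cell-free assay with purified firefly luciferase at 100 ng per well in PBS; test concentration not given here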
Sequence of Luciferin 4-monooxygenase (Photinus pyralis) (P08659 whole entry, looked up): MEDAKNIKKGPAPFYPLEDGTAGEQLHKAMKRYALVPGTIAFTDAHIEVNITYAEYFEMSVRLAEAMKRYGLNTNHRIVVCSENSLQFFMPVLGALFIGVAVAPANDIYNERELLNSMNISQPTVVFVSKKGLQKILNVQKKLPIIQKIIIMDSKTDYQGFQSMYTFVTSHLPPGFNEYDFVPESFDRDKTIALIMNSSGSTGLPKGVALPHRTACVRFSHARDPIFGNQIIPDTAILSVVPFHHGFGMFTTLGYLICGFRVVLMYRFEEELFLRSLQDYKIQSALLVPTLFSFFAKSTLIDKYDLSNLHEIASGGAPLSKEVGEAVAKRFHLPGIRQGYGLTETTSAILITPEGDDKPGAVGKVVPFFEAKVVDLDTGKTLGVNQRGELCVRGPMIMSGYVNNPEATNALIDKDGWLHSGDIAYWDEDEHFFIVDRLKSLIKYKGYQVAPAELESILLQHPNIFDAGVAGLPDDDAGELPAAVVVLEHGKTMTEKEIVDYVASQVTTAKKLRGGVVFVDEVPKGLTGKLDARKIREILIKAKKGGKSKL

Compound	composite z-score (Albumin (Bos taurus))	composite Z-score [1]	composite z-score [2]	composite z-score [3]	composite z-score [4]	composite z-score [5]	composite z-score [6]	composite z-score (Sam68 (KHDRBS1))	composite z-score [7]	composite z-score [8]	composite z-score [9]	composite z-score [10]	composite z-score [11]	composite z-score [12]	composite z-score [13]	composite z-score [14]	z-score [15]	composite z-score (Lefty1)	composite z-score [16]	z-score [17]
C=C(/C(=C/C[C@H](OC(=O)c1ccncc1)c1ccc(OCCO)cc1)c1cnc2ccccc2c1)C(C)C	0.139	0.184 (inactive)	0.173	-0.118	0.946	0.118	0.62	1.32	1.14	1.16	0.426	1.21	0.144	0.853	1.47	1.82	1.26	1.52	0.843	-2.12 (inactive)
Cc1cc2c(nc1C)CCCN2CC(C)ON=C1[C@H]2CCn3c(=O)n(-c4ccccc4)c(=O)n3[C@H]2[C@H](O)[C@@H]2O[C@H]12 (stereo not given in full)	0.243	0.506 (inactive)	0.173	-0.0535	0.171	0.198	0.136	1.24	0.647	0.367	-0.674	0.304	0.515	0.342	0.687	0.56	-0.562	0.703	0.075	0.424 (inactive)
CCOC(=O)[C@H](CC(C)C)NC(=O)CCC1CC(OC(=O)NCCc2ccc(F)cc2)CC2(CCCC(COC(=O)NCc3ccccc3)O2)O1 (stereo not given in full)	0.173	-0.0657 (inactive)	0.257	-0.131	0.274	1.27	0.362	1.14	0.623	0.754	0.49	1.17	0.212	0.538	0.693	0.936	-0.692	1.04	0.422	0.629 (inactive)
CO[C@@H]1COC(=O)CC=C[C@@H](C)[C@@H]2C=C[C@H](O)[C@@H](COC(=O)[C@H](C)NC(=O)CC=C[C@H]1C)O2	-0.107	0.581 (inactive)	-0.0328	-0.164	-0.455	-1	1.27	0.249	1.54	-0.016	1.85	-0.794	-0.407	-0.734	1.11	1.73	-1.23	1.53	-0.17	1.02 (inactive)
C#CCCCON=C1C[C@@H](O)[C@@H](O)[C@@H]2[C@@H]3C(=O)N(Cc4ccccc4)C(=O)[C@@H]3CC[C@H]12	0.344	0.497 (inactive)	-0.056	-0.2	-0.009	0.363	-0.316	-0.0716	0.477	0.372	0.0056	0.126	0.256	-0.307	0.592	0.171	-0.732	0.582	0.253	0.883 (inactive)
CCCC=C(CCC)[C@@H](NC(=O)c1ccc(-c2ccccc2)cc1)c1ccc(C(=O)OC)cc1	0.127	0.0503 (inactive)	0.197	0.0382	0.185	2.41	-0.075	1.26	-0.955	0.724	0.377	1.19	0.296	0.967	0.142	-0.558	-0.457	-0.182	1.2	1.93 (inactive)
